About 1,100 (48%) of roughly 2,300 compounds were called active. The set was probably picked from earlier hits. The list shows a part of the results. Potency and affinity values are given separately. Values without a mark were called inactive. No rule for the calls is given here.

In general, inhibition refers to the drop in the measured response relative to a control, in per cent.

This assay in a line: inhibitors in S. typhi counter-screen strain, dose response, counter-screen for PhoP regulon inhibitor project, fluorescence, 4 h (AID 2384). The note with it: S. typhi GFP reporter counter-screen; series mostly up to 150 µM; inhibition: at the top concentration. Background: Counterscreens check selectivity or assay interference.
As for `CC(C)[C@H](NC(=O)c1ccccc1Cl)C(=O)Nc1nc(-c2ccccn2)cs1`, the “inhibition” value was 6.8%.

Consider `O=C(Nc1ccncc1)c1cc(-c2ccccn2)nc2ccccc12`, for which the “inhibition” value was 3.75%.

With `Cn1cc(S(=O)(=O)Nc2ccc(OC(F)(F)F)cc2)c(=O)n(C)c1=O`, the “inhibition” value was 2.31%.

Regarding `CC(C)NC(=O)CN1CCN(Cc2nc(C(c3ccccc3)c3ccccc3)no2)CC1`, the “inhibition” value is 9.52%.

For `O=C(O)c1cc2cc(F)ccc2[nH]1`, the “inhibition” value was -16.8%.

In the case of `CCN1CCN(C(=O)Cc2coc3cc(C)cc(C)c23)CC1`, the “inhibition” value was 6.4%.

As to `COc1c(C(=O)N2CCCC2)ccc2ccccc12`, the “inhibition” value was -8.29%.

Take `CCN1CCN(C(=O)/C=C/c2cccc(Cl)c2)CC1`: the “inhibition” value is 38.5%.

For `COc1ccc2c(C(=O)CCl)c[nH]c2c1`, the “inhibition” value is 2.29%.

With `Cc1c(Cl)cccc1NC(=O)C1CCN(S(C)(=O)=O)CC1`, the “inhibition” value was -31.6%.

For the compound `COCc1ccc(C(=O)Nc2ccc(C(=O)O)cc2)o1`, the “inhibition” value was 33.9%.

As for `COc1cccc(OC)c1C(=O)Nc1ccc(N2CCN(S(C)(=O)=O)CC2)cc1`, the “inhibition” value is 16.1%.

With `CCOC(=O)Cc1[nH]nc2c1C(c1ccoc1)C(C#N)=C(N)O2` (configuration not stated), the “inhibition” value is 16.3%.

For `O=C1c2ccccc2C(=O)C1(CO)c1ccc(OC(F)F)cc1`, the “inhibition” value was 10.6%.

On to `O=c1c2ccccc2nc(-c2cccc(Cl)c2)n1O`, for which the “inhibition” value is 18.7%.

Take `COc1ccc(C(=O)O/N=C2\C(=O)N(C)c3ccccc32)cc1`: the “inhibition” value was -11.3%.

In the case of `Cc1nc(SCC(=O)N2c3ccccc3Sc3ccccc32)n[nH]1`, the “inhibition” value is -16.7%.

Turning to `CC(=O)NCCn1c(SCc2ccccc2C)nc2ccccc2c1=O`, the “inhibition” value is -10.7%.

Take `Cc1ccn2cc(C(=O)Nc3nnc(C)s3)nc2c1`: the “inhibition” value is -9.14%.

On to `Cc1cccc(N/N=C/c2ccc(O)c(O)c2O)c1`, for which the “inhibition” value was 38.9%.

`O=C(NCCO)C(=O)c1c(-c2ccc(Cl)cc2)cc2ccccn12`: the “inhibition” value was -15.4%.

Regarding `CC(C)c1ccc(C2C(C#N)=C(N)Oc3c2oc(CO)cc3=O)cc1` (configuration not stated), the “inhibition” value was -1.23%.

For the compound `COc1ccc(NS(=O)(=O)c2cccc(NC(=O)c3ccccn3)c2)cc1`, the “inhibition” value is -6.56%.

For `CCN(CC)CCNC(=O)c1cccc(NC(=O)C(=O)c2cc(Br)ccc2NC(C)=O)c1`, the “inhibition” value is -5.6%.

For the compound `O=C(NC(=C(Cl)Cl)S(=O)(=O)c1ccc(Cl)cc1)c1ccccc1`, the “inhibition” value is -8.31%.

Regarding `CCCN1C(=O)c2ccc(C(=O)Nc3nccs3)cc2C1=O`, the “inhibition” value was -20.2%.

For the compound `O=C(NCc1cccnc1)c1ccc(Cl)cc1[N+](=O)[O-]`, the “inhibition” value is -24.5%.

For `Nc1ccc(S(=O)(=O)Nc2nccs2)cc1`, the “inhibition” value was -15.3%.

For the compound `O=C(Nc1ccccc1)Nc1cccc(Cl)c1`, the “inhibition” value is 14.8%.

`O=C(CCl)Nc1nccs1`: the “inhibition” value is 28.1%.

For `O=C(NCc1ccco1)c1ccc2c(c1)N(Cc1ccccc1)CCS2`, the “inhibition” value was -4.41%.

As to `CN1C(=O)/C(=C/c2cccc(Cl)c2)Sc2ccc(C(=O)N3CCCC3)cc21`, the “inhibition” value is 3.12%.

In the case of `O=C(COC(=O)/C=C/c1cccc(C(F)(F)F)c1)NCc1ccccc1`, the “inhibition” value was -4.38%.

With `CCC(=O)Nc1nc(C)c(C(=O)N2CCCCC2)s1`, the “inhibition” value is 9.2%.

In the case of `O=C1c2ccccc2C(=O)N1CCC(c1ccccc1)c1ccco1` (configuration not stated), the “inhibition” value was -5.55%.

`CCc1ccccc1NC(=O)c1onc(C)c1Cl`: the “inhibition” value was -5.45%.

For `CC1(C)CC(=O)C2=C(C1)N(c1ccc(F)cc1)C(=O)CC2c1ccsc1` (configuration not stated), the “inhibition” value was -21.1%.

On to `CCc1cc(CNC(=O)C2CCC(=O)N(Cc3cccc(F)c3)C2)on1` (configuration not stated), for which the “inhibition” value is -24.2%.

As to `Fc1ccccc1CSc1ccc(-c2ccco2)nn1`, the “inhibition” value is -12.9%.

As for `COc1cccc(NC(=O)CSc2nncn2-c2ccccn2)c1`, the “inhibition” value was -7.4%.

Regarding `N#CCCn1c2ccccc2c2nc3ccccc3nc21`, the “inhibition” value was -2.6%.

`Cc1cccc(S(=O)(=O)c2c(N)n(/N=C/c3ccccc3)c3nc4ccccc4nc23)c1`: the “inhibition” value is 8.36%.

As to `CCCCn1c(NCc2ccccc2NS(=O)(=O)c2ccc(C)cc2)nc2ccccc21`, the “inhibition” value was -17.6%.

On to `CCN1CCN(c2nc3ccccc3nc2C(C#N)S(=O)(=O)c2ccc(C)cc2)CC1` (configuration not stated), for which the “inhibition” value is 16.5%.

For the compound `CCCN(CCC)c1nc(C)cc(C(C#N)c2nc3ccccc3o2)n1` (configuration not stated), the “inhibition” value is -11.1%.

Regarding `CS(=O)(=O)c1cnc2c(-c3ccsc3)cnn2c1N`, the “inhibition” value is 2.48%.

Regarding `CS(=O)(=O)c1cnc2c(-c3ccc(F)cc3)cnn2c1N`, the “inhibition” value was 5.15%.

Consider `Cc1ccc(OCC(O)Cn2c(N)nc3c2c(=O)n(C)c(=O)n3C)cc1` (configuration not stated), for which the “inhibition” value was 9.77%.

`C=C(C)Cn1c(-c2ccc(OC)cc2)nc2ccccc21`: the “inhibition” value was -14.9%.

As for `CC(C)Cc1nc(N2CCOCC2)c(C#N)c2c1COC(C)(C)C2`, the “inhibition” value is 9.96%.

As to `C1CCC(n2nnnc2CN2CCN(C3CCCC3)CC2)CC1`, the “inhibition” value was -17.6%.

`CCCCC(=O)Nc1ccc(F)c(Cl)c1`: the “inhibition” value is 4.38%.

Turning to `CCN(CC)C(=O)C(=O)c1cn(CC(=O)N2CCc3ccccc3C2)c2ccccc12`, the “inhibition” value was 14.3%.

Take `Cc1ccccc1-c1ncc(CN2CCN(C3CCCC3)C(CCO)C2)cn1` (configuration not stated): the “inhibition” value was -17.2%.

For `COC(=O)c1ccc(OC(=O)c2cccnc2)cc1`, the “inhibition” value was 16.5%.

Turning to `COc1cccc(/C=C/C(=O)c2cccc([N+](=O)[O-])c2)c1OC`, the “inhibition” value was 11%.

On to `COC(=O)c1cn(C(=O)c2ccco2)c2ccccc12`, for which the “inhibition” value is 14.2%.

Source of the values: PubChem BioAssay AID2384 (Southern Research Specialized Biocontainment Screening …, 2010).
